# Data from the supplement of paper PMC13380429.
# A number with no mark means an inactive call.
# Tested on: Vero E6 infected with SARS-CoV-2
# Experiment: inhibition of SARS-CoV-2 cytopathic effect; higher = more antiviral protection, active = above 15
# Settings: 48 h
Compound,inhibition of SARS-CoV-2 cytopathic effect (1 nM),inhibition of SARS-CoV-2 cytopathic effect (8.33 nM),inhibition of SARS-CoV-2 cytopathic effect (100 nM),inhibition of SARS-CoV-2 cytopathic effect (833.33 nM),inhibition of SARS-CoV-2 cytopathic effect (10000 nM)
c1ccc([C@@H]2C[C@H]2NC2CCNCC2)cc1,-2.71%,1.14%,0.53%,1.44%,-2.6%
O=C1CC[C@@]2(O)[C@H]3Cc4ccc(O)c5c4[C@@]2(CCN3CC2CC2)[C@H]1O5,4.81%,3.83%,1.26%,-1.24%,0.01%
COC(=O)C[C@](O)(CCCC(C)(C)O)C(=O)O[C@@H]1C(OC)=C[C@]23CCCN2CCc2cc4c(cc2[C@H]13)OCO4 [homoharringtonine],1.04%,2.85%,26.2% (active),4.43%,-23.7%
C[C@H](N)Cn1ccc2cc(F)c(Cl)cc21,1.25%,4.09%,1.91%,-2.16%,-0.64%
Cc1cc(N)c2ccccc2[n+]1CCCCCCCCCC[n+]1c(C)cc(N)c2ccccc21 [dequalinium],1.5%,2.58%,-2.33%,-2.88%,-3.48%
CCOC(=O)c1ccc(N2NC(=O)/C(=C/c3ccc([N+](=O)[O-])o3)C2=O)cc1,1.63%,-1.91%,-0.91%,-2.48%,-6.2%
CCNC(=O)NS(=O)(=O)c1sc(CC(C)C)cc1-c1ccc(Cn2c(-c3ccccc3)nc(OC)c2C=O)cc1,-1.39%,-0.39%,2.26%,1.08%,0.67%
